# Results taken from the supplement of paper PMC10849652.
# Targets with a hit are over-represented here; the source holds about 7,900 in all. About 0.6% of all pairs of compound and target were hits. Values without a mark were called inactive.
# What was measured:
# Assay in all cases: log2 fold change, soluble protein after heating vs DMSO (PISA); higher = thermal stabilisation; K562 cells, 10 uM, 30 min; active = over 0.2 and 3.5 SD of the protein, either way, in both replicates (recomputed)
# erlotinib = compound: C#Cc1cccc(Nc2ncnc3cc(OCCOC)c(OCCOC)cc23)c1 [erlotinib]
# Outline: (§1)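 Values are thermal stability changes relative to control samples and are taken from duplicates. They are stated as log2 fold changes. Before quantification by TMTpro 16plex LC-MS/MS with equalised channel sums, K562 cells at 2×10^6 cells/mL were treated with 10 μM compound for 30 min, heated in aliquots for 3 min across 48°C-58°C, pooled, extracted in PBS with 0.5% NP-40 at 4°C, and centrifuged at 21,000xg for 90 min to give the soluble supernatant.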
# [1] = compound: C/C(=N\NC(=O)C1=CC(=CC=C1)S(=O)(=O)N2CCOCC2)/C3=C(C=CC(=C3)Cl)O
# Outline: as §1
# [2] = compound: C1=CC(=C(C=C1Cl)C2=NC3=NC=CN=C3C(=N2)NC4=CC=NC=C4)F
# Outline: as §1
# [3] = compound: C1=CC(=CC=C1C2=NC3=C(N2)C=C(C=C3)C(=O)N)OC4=CC=C(C=C4)Cl
# Outline: as §1
# [4] = compound: C1=CC2=C(C=CC(=C2)/C=C\3/C(=O)NC(=NCC4=CC=CS4)S3)N=C1
# Outline: as §1
# [5] = compound: C1=CC2=NC=CN=C2C=C1/C=C/3\C(=O)NC(=O)S3
# Outline: as §1
# [6] = compound: C1=CC=C(C=C1)C2=NC(=C(N2)C3=CC=NC=C3)C4=CC(=C(C=C4)Cl)O
# Outline: as §1
# [7] = compound: C1=CC=C2C(=C1)C3=NNC4=CC=CC(=C43)C2=O
# Outline: as §1
# [8] = compound: C1CCN(C1)C(=O)NC2=CC=CC(=C2)NC3=NC=C(C(=N3)NCCC4=CN=CN4)Br
# Outline: as §1
# [9] = compound: C1CN(CCC1(CC2=CC=C(C=C2)Cl)N)C3=NC=NC4=C3C=CN4
# Outline: as §1
# Chain of UniProt Q9BQK8 (Q9BQK8 whole entry, looked up): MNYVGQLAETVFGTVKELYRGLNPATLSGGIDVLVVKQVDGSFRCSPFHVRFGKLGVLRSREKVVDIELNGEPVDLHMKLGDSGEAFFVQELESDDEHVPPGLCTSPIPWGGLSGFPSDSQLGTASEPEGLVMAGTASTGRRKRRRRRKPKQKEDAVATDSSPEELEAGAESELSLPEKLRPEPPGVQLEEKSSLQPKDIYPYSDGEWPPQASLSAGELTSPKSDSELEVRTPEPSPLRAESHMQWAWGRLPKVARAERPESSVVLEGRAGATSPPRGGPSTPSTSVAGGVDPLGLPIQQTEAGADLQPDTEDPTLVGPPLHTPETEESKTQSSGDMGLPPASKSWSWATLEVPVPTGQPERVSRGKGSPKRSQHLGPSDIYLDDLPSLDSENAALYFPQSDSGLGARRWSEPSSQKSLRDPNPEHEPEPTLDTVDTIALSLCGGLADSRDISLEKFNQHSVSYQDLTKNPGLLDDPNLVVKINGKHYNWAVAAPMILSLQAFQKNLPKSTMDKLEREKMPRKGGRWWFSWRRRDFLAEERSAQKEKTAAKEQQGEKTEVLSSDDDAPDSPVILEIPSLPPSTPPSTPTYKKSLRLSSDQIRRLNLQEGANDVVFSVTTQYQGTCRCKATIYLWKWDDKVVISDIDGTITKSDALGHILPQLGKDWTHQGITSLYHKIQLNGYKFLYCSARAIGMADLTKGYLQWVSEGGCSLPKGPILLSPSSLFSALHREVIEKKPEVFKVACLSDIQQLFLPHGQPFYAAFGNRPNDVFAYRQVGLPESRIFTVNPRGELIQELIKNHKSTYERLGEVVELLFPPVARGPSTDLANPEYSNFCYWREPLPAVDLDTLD
# Chain of UniProt P23368 (P23368 whole entry, looked up): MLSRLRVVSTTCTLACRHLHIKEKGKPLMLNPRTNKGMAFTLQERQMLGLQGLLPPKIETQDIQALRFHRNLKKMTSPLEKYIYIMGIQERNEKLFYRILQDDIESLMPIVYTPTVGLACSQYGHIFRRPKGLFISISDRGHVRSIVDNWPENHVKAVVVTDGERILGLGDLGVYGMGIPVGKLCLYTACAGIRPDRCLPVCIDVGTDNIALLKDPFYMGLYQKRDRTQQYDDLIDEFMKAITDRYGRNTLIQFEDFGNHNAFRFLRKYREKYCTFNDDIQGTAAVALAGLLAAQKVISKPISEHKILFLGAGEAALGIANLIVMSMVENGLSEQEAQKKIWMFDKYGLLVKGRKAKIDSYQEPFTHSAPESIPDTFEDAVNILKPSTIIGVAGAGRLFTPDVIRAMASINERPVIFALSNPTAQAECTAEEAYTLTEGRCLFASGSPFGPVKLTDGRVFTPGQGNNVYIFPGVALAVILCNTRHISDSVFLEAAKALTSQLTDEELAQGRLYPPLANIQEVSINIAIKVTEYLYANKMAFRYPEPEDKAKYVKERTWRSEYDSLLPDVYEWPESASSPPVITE
# Chain of UniProt P50748 (P50748 whole entry, looked up): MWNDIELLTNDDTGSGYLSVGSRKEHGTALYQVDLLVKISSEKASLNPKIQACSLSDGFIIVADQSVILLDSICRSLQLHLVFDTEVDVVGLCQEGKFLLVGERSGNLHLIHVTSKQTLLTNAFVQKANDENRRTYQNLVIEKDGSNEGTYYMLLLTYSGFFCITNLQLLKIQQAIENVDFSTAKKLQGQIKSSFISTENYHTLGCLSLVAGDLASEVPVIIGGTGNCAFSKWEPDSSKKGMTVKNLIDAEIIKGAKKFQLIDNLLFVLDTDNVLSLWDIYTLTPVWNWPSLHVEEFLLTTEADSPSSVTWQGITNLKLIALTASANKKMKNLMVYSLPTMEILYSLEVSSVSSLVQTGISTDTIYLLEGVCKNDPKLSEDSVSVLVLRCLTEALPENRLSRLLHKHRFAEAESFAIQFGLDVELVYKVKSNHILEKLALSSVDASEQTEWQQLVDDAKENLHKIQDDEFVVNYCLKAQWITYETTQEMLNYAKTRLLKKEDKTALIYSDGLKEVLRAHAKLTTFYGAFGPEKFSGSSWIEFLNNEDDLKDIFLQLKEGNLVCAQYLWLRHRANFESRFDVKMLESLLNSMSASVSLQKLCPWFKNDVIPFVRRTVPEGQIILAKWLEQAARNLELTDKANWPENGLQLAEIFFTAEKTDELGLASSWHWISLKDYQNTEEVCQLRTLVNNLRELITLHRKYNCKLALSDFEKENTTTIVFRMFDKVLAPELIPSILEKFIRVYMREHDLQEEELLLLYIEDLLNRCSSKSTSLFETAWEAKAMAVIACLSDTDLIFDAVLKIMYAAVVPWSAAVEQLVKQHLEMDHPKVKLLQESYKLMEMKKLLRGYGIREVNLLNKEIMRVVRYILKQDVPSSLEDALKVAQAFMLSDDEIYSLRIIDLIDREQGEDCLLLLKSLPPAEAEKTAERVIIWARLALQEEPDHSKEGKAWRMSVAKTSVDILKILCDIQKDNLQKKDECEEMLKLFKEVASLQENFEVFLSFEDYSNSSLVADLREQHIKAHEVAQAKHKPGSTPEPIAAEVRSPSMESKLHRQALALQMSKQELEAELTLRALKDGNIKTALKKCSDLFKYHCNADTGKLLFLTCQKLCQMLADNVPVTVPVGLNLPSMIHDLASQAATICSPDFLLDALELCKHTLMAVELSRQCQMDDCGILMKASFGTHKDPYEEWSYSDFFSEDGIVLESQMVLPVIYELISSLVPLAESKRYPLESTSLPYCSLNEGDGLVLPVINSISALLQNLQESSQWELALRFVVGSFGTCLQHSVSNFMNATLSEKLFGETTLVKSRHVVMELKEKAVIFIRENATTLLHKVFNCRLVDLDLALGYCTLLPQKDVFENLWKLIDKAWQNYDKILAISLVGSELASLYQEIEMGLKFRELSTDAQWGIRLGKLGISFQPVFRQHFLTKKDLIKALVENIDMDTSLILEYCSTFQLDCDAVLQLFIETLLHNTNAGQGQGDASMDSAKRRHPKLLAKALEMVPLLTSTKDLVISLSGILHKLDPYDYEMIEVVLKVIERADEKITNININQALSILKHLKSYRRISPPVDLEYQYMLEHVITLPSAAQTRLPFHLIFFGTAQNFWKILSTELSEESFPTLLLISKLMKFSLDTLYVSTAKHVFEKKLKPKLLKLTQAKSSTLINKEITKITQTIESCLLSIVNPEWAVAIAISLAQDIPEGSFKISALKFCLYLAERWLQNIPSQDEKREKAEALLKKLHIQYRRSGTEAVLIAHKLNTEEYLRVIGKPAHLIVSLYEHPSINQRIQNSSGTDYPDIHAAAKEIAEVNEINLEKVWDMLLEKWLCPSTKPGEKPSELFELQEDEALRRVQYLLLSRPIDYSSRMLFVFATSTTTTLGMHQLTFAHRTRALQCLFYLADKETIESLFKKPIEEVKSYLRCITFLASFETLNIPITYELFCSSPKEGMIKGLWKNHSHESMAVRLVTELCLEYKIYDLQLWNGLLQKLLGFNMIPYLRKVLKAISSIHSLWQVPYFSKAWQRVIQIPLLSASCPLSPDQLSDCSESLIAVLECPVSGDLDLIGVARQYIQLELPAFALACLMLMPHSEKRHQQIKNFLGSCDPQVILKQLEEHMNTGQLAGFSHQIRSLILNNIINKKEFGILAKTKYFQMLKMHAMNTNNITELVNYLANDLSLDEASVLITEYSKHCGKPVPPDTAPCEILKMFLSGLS
# Chain of UniProt Q9UPY8 (Q9UPY8 whole entry, looked up): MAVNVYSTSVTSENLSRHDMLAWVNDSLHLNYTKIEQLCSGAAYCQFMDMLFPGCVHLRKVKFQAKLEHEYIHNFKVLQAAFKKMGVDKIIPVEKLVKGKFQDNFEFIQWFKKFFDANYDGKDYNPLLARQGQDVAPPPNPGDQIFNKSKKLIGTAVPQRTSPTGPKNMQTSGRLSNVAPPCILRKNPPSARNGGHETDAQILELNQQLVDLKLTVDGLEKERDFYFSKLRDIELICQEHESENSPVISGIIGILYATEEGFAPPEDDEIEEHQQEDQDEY
# Chain of UniProt Q8N108 (Q8N108 whole entry, looked up): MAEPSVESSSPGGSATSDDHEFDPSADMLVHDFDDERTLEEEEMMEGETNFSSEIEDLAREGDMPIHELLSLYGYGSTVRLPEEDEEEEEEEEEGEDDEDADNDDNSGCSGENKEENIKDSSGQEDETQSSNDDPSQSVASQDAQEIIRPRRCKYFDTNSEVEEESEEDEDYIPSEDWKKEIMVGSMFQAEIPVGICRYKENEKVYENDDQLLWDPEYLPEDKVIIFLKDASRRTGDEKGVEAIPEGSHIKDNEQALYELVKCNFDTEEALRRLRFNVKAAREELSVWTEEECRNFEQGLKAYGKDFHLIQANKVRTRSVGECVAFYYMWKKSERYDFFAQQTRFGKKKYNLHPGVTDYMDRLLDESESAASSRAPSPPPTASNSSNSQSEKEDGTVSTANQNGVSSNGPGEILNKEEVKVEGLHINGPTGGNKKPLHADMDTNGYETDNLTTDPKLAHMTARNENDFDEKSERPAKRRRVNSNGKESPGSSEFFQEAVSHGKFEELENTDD
# Chain of UniProt Q13257 (Q13257 whole entry, looked up): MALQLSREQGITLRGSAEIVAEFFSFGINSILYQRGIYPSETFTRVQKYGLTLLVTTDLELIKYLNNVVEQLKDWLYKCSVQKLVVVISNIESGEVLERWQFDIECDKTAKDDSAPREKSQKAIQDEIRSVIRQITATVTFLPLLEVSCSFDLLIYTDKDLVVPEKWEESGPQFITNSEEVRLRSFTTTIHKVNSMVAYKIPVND
# Chain of UniProt P53778 (P53778 whole entry, looked up): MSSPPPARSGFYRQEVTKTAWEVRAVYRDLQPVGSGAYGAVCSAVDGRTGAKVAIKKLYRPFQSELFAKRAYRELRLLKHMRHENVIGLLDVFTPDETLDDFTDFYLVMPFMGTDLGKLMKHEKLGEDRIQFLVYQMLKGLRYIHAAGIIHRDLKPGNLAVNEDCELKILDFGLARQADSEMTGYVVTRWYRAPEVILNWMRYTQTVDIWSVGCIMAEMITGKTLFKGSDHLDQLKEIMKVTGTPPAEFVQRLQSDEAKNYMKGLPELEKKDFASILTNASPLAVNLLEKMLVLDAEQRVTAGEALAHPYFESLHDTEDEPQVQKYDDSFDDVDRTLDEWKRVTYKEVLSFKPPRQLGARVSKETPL
Target,log2 fold change (erlotinib),log2 fold change [1],log2 fold change [2],log2 fold change [3],log2 fold change [4],log2 fold change [5],log2 fold change [6],log2 fold change [7],log2 fold change [8],log2 fold change [9]
MAP4K4 isoform 3 (UniProt O95819),-0.057,0.058,-0.047,0.021,0,0.034,-0.069,-0.316 (active),-0.031,-0.012
MIER1 isoform 12 (UniProt Q8N108),0.399 (active),0.009,0.016,-0.031,0.024,0.014,0.001,0.02,-0.06,0.028
METTL18 (UniProt O95568),-0.042,-0.037,-0.08,0.027,0.038,0.046,-0.039,-0.06,0.028,0.078
MGST1 (UniProt P10620),-0.032,-0.037,0.063,0.021,0.02,0.038,0.024,-0.057,-0.004,-0.049
KIF2C (UniProt Q99661),0.036,0.09,0.036,0.021,0.01,-0.004,0.043,0.019,-0.031,-0.103
MAPKAPK3 (UniProt Q16644),0.034,-0.012,0.431 (active),-0.041,0.024,-0.069,0.256,0.029,0.021,-0.054
MAD2L1 (UniProt Q13257),-0.01,0.056,0.029,-0.052,0.033,0.056,-0.009,0.007,0.01,-0.032
MAGOHB (UniProt Q96A72),0.011,0.124,0.025,-0.002,-0.16,-0.013,-0.032,0.071,-0.157,-0.061
LDAH isoform 2 (UniProt Q9H6V9),0.116,0.052,-0.101,-0.041,0.047,0,0.018,0,0.06,-0.006
LMBR1 isoform 3 (UniProt Q8WVP7),0.148,-0.016,-0.034,0.071,-0.046,0.081,-0.14,-0.013,0.037,0.15
KDELR2 (UniProt P33947),-0.06,-0.052,0.048,-0.02,0.042,0.024,0.201,0.048,-0.102,0.019
MICOS13 (UniProt Q5XKP0),0.008,0.018,0.053,-0.007,0.001,0.039,0.051,0.052,0.007,0.023
MAPRE3 (UniProt Q9UPY8),-0.039,0.252 (active),0.076,0.003,-0.013,0.042,-0.05,0,0.035,-0.01
KNTC1 (UniProt P50748),0.102,0.068,0.029,-0.039,0.019,0.034,-0.065,-0.012,0.001,-0.004
LPIN3 isoform 2 (UniProt Q9BQK8),0.053,0.062,0.038,-0.045,0.108,0.022,-0.048,0.022,0.002,-0.014
LTN1 isoform 3 (UniProt O94822),0.026,0.114,-0.021,-0.02,0.032,-0.021,-0.027,-0.056,-0.027,-0.031
MIEF1 (UniProt Q9NQG6),0.009,0.03,0.104,0.021,0.072,0.001,0.025,-0.027,-0.028,-0.021
KIF13A (UniProt Q9H1H9),0.065,-0.026,-0.031,0.017,0.056,-0.009,-0.027,-0.055,-0.043,0.072
IGFBP2 (UniProt P18065),-0.074,-0.023,-0.146,0.3,0.054,0.03,0.09,-0.209,0.065,0.039
LUZP1 (UniProt Q86V48),-0.094,-0.035,-0.328,-0.01,-0.131,-0.095,-0.091,-0.187,-0.06,-0.297
KSR1 (UniProt Q8IVT5),0.082,0.004,0.044,-0.044,0.162,0.058,0.185,-0.106,-0.088,0.058
IWS1 (UniProt Q96ST2),0.029,0.029,0.091,0,-0.033,0.022,-0.013,-0.077,-0.067,-0.033
MFF (UniProt Q9GZY8),0.02,-0.022,0.011,-0.024,0.107,0.057,-0.008,-0.062,0.007,0.032
MAPK12 (UniProt P53778),-0.039,-0.033,-0.093,-0.053,0.008,-0.074,0.073,0.003,0.087,0.024
ME2 (UniProt P23368),-0.017,-0.017,0.01,-0.078,0.036,-0.024,0.055,-0.061,0.008,0.081
MEPCE (UniProt Q7L2J0),0.063,0.064,-0.022,-0.002,0.039,-0.01,0.103,0.024,-0.049,-0.047
IK (UniProt Q13123),0.049,0,-0.069,0,0.055,-0.022,-0.016,-0.11,-0.004,-0.065
MAP3K20 (UniProt Q9NYL2),0.014,-0.013,-0.009,0.043,-0.009,0.038,-0.011,-0.106,-0.046,-0.036
IPO11 isoform 2 (UniProt Q9UI26),-0.063,0.066,0.074,0.013,0.016,0.038,0.011,-0.023,0.001,-0.009
